Of roughly 7,900 targets only a part is listed; those with a hit were picked by preference. About 0.6% of all pairs of compound and target were hits. A number with no mark means an inactive call.
How the values were obtained:
Experiment in all cases: log2 fold change, soluble protein after heating vs DMSO (PISA); higher = thermal stabilisation; K562 cells, 10 uM, 30 min; active = over 0.2 and 3.5 SD of the protein, either way, in both replicates (recomputed)
saracatinib = compound: CN1CCN(CCOc2cc(OC3CCOCC3)c3c(Nc4c(Cl)ccc5c4OCO5)ncnc3c2)CC1 [saracatinib]
How it was run: (§1)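 K562 cells at 2×10^6 cells/mL were given 10 μM compound for 30 min. Aliquots then went through 3 min of heating across 48°C-58°C, were pooled, and were extracted in PBS with 0.5% NP-40 at 4°C, and the supernatant after 21,000xg for 90 min was quantified by TMTpro 16plex LC-MS/MS with channel sums equalised. Thermal stability relative to control samples, from duplicates, is given as log2 fold change.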

sotrastaurin = compound: CN1CCN(c2nc(C3=C(c4c[nH]c5ccccc45)C(=O)NC3=O)c3ccccc3n2)CC1 [sotrastaurin]
How it was run: as §1

alvocidib = compound: CN1CC[C@H](c2c(O)cc(O)c3c(=O)cc(-c4ccccc4Cl)oc23)[C@H](O)C1 [alvocidib]
How it was run: as §1

Tubastatin A = compound: CN1CCc2c(c3ccccc3n2Cc2ccc(C(=O)NO)cc2)C1 [Tubastatin A]
How it was run: as §1

[1] = compound: CNC(=O)C1=CC=CC=C1NC2=NC(=NC=C2Cl)NC3=C(C=C(C=C3)N4CCOCC4)OC
How it was run: as §1

defactinib = compound: CNC(=O)c1ccc(Nc2ncc(C(F)(F)F)c(NCc3nccnc3N(C)S(C)(=O)=O)n2)cc1 [defactinib]
How it was run: as §1

rucaparib = compound: CNCc1ccc(-c2[nH]c3cc(F)cc4c3c2CCNC4=O)cc1 [rucaparib]
How it was run: as §1

[2] = compound: CNc1nc(-c2ccc3c(N)n[nH]c3c2)cc(N2C[C@@H](C(=O)NC3CCCCC3)CC[C@H]2C)n1
How it was run: as §1

encorafenib = compound: COC(=O)N[C@@H](C)CNc1nccc(-c2cn(C(C)C)nc2-c2cc(Cl)cc(NS(C)(=O)=O)c2F)n1 [encorafenib]
How it was run: as §1

[3] = compound: COC(=O)[C@H](CCSC)NC(=O)C1=C(C=C(C=C1)NC[C@H](CS)N)C2=CC=CC=C2
How it was run: as §1

Sequence of UniProt O43524 (O43524 whole entry, looked up): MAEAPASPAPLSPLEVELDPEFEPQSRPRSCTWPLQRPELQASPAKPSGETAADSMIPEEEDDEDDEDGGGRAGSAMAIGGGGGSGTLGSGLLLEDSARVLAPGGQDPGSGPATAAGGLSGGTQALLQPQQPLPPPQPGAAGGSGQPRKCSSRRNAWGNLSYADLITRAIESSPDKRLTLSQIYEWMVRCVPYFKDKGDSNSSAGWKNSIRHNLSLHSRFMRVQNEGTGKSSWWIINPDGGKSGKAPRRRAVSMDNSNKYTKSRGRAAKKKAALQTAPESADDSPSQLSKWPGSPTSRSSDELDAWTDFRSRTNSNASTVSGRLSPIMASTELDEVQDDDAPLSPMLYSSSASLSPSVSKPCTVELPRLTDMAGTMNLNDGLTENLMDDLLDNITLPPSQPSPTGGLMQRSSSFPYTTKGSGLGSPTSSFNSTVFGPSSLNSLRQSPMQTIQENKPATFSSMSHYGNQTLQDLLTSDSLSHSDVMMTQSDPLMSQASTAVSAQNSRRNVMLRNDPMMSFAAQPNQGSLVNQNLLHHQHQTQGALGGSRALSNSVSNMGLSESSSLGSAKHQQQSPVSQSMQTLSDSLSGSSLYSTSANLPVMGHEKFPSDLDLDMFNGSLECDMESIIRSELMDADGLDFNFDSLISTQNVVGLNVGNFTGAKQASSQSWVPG
Sequence of UniProt Q16774 (Q16774 whole entry, looked up): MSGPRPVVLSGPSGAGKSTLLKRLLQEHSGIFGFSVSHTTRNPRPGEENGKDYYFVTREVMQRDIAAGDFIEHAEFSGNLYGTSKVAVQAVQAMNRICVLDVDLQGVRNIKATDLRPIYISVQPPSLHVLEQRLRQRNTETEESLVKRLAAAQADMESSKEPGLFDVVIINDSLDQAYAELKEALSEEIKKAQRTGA
Sequence of UniProt O76003 (O76003 whole entry, looked up): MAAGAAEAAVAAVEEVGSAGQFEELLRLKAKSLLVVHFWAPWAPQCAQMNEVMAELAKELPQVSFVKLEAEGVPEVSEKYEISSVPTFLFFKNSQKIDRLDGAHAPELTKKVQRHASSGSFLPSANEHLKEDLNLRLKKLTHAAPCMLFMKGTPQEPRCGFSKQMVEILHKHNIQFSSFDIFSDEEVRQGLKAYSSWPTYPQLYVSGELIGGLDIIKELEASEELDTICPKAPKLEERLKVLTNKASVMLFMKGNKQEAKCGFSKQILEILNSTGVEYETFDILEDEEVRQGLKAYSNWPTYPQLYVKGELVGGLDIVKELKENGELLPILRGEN
Sequence of UniProt Q92917 (Q92917 whole entry, looked up): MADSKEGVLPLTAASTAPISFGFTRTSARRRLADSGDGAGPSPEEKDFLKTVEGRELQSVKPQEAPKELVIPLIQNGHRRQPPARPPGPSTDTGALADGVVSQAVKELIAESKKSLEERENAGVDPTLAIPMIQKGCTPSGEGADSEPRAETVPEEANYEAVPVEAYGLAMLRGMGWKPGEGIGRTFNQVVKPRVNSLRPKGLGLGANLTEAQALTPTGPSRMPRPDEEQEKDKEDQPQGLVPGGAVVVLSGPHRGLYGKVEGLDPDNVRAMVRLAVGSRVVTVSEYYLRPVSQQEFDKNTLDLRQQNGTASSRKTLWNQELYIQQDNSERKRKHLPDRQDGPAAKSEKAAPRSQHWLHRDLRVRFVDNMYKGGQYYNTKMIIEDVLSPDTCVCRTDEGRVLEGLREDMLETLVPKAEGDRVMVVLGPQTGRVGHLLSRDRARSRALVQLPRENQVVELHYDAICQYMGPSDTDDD
Sequence of UniProt O43427 (O43427 whole entry, looked up): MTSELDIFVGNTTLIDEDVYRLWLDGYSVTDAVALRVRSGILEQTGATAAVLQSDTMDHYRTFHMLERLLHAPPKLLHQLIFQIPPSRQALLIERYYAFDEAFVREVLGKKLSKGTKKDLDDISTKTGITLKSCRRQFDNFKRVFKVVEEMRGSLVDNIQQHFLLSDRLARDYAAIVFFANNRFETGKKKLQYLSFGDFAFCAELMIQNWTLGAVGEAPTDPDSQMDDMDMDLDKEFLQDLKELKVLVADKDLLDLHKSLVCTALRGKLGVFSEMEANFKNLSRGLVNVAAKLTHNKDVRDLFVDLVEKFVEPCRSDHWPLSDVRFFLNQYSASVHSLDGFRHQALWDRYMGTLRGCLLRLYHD
Sequence of UniProt Q6Y7W6 (Q6Y7W6 whole entry, looked up): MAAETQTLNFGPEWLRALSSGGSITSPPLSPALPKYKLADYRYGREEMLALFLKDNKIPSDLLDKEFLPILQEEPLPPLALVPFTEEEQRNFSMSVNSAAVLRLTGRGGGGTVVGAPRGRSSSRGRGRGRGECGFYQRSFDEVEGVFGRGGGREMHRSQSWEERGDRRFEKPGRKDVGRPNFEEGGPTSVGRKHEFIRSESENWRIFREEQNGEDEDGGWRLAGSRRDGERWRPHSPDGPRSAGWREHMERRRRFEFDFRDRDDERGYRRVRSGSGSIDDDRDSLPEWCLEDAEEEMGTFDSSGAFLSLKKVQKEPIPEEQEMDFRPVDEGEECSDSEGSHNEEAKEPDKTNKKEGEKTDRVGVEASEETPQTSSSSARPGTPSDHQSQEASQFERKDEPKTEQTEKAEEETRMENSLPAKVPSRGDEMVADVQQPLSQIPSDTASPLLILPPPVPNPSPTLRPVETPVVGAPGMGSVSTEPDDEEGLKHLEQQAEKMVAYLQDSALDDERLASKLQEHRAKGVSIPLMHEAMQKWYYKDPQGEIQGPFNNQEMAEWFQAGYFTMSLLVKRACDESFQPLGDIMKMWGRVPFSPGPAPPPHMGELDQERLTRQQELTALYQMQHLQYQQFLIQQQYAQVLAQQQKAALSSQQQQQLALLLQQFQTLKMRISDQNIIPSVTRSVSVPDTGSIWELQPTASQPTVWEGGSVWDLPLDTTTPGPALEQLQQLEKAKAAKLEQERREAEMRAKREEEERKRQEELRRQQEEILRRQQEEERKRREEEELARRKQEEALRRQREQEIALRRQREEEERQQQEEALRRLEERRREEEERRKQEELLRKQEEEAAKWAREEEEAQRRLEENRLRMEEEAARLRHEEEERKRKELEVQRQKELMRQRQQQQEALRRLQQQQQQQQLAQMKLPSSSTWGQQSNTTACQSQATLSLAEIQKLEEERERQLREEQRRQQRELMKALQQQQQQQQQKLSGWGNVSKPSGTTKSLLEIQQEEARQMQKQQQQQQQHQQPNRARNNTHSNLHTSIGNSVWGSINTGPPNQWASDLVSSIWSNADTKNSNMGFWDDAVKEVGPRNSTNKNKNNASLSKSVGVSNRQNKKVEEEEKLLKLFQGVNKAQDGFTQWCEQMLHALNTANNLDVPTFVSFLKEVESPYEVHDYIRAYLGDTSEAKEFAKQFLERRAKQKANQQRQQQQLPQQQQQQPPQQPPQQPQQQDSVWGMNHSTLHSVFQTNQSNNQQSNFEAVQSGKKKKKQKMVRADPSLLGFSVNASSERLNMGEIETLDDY
Sequence of UniProt P50213 (P50213 whole entry, looked up): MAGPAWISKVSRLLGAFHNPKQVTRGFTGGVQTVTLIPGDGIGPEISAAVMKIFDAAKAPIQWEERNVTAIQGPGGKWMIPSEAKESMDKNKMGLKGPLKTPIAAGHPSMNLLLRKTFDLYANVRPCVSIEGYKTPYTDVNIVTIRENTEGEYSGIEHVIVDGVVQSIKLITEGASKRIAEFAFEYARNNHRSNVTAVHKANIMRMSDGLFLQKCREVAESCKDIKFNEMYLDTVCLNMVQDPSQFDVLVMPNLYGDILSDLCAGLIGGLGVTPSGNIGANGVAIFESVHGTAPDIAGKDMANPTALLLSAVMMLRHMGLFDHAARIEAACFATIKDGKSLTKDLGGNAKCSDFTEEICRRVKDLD
Sequence of UniProt P29083 (P29083 whole entry, looked up): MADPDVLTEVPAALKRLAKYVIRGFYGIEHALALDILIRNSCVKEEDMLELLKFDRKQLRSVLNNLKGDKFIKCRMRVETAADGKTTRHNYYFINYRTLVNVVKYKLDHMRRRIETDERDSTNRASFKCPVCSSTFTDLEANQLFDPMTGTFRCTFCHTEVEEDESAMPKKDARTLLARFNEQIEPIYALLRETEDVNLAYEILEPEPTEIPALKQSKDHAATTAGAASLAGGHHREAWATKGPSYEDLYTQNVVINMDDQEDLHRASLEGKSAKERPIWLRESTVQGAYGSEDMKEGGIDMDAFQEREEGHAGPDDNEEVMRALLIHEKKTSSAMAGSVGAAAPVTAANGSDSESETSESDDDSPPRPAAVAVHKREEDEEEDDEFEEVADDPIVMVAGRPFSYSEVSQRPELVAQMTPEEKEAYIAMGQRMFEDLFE
Sequence of UniProt Q8N9F7 (Q8N9F7 whole entry, looked up): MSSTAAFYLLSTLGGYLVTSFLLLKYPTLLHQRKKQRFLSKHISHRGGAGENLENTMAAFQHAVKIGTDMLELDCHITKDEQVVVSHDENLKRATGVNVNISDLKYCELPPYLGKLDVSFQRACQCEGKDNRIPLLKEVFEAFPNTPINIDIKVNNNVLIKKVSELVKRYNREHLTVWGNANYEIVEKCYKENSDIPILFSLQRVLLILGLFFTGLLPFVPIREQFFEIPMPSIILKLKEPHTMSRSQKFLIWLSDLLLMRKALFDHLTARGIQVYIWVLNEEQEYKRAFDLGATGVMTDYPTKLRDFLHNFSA
Sequence of UniProt Q9H4A6 (Q9H4A6 whole entry, looked up): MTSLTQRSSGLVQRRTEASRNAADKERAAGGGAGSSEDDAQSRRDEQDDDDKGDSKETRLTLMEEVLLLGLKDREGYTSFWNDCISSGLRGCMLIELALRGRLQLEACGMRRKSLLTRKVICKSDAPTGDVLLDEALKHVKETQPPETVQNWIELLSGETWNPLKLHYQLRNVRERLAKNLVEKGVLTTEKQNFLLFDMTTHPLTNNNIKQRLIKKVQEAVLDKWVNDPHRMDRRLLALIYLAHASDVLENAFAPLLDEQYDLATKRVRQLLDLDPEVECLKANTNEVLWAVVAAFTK
Sequence of UniProt P09211 (P09211 whole entry, looked up): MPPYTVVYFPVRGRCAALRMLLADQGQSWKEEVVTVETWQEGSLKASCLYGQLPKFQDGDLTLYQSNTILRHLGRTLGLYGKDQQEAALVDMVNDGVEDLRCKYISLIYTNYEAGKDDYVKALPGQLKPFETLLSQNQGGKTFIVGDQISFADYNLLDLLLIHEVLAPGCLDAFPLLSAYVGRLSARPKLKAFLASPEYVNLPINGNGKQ

Row | Target | log2 fold change (saracatinib) | log2 fold change (sotrastaurin) | log2 fold change (alvocidib) | log2 fold change (Tubastatin A) | log2 fold change [1] | log2 fold change (defactinib) | log2 fold change (rucaparib) | log2 fold change [2] | log2 fold change (encorafenib) | log2 fold change [3]
1 | FOXO3 (UniProt O43524) | -0.017 | 0.004 | -0.124 | 0.051 | -0.167 | -0.037 | -0.077 | -0.208 | 0.16 | 0.021
2 | GSR (UniProt P00390) | -0.021 | 0.048 | 0 | 0.008 | -0.006 | -0.016 | -0.025 | -0.021 | -0.02 | 0.002
3 | GLRX3 (UniProt O76003) | -0.017 | -0.066 | -0.071 | 0.015 | 0.053 | -0.091 | -0.063 | -0.023 | 0.029 | -0.03
4 | GDPD1 (UniProt Q8N9F7) | 0.505 (active) | 0.21 | -0.058 | 0.019 | -0.017 | -0.087 | -0.07 | 0.042 | -0.051 | -0.041
5 | HMOX2 (UniProt P30519) | -0.071 | -0.04 | -0.06 | 0.004 | 0.03 | -0.049 | 0.036 | 0.15 | 0.081 | -0.038
6 | FBXO6 (UniProt Q9NRD1) | 0.042 | -0.085 | -0.092 | -0.016 | 0.031 | -0.038 | -0.064 | 0.011 | 0.033 | -0.099
7 | GOLPH3 (UniProt Q9H4A6) | -0.016 | -0.046 | -0.081 | 0.028 | 0.022 | -0.064 | -0.064 | 0.013 | 0.047 | -0.044
8 | GEMIN5 (UniProt Q8TEQ6) | -0.014 | -0.035 | -0.192 | -0.053 | -0.02 | -0.216 (active) | 0.026 | 0.025 | 0.061 | -0.019
9 | FIBP (UniProt O43427) | -0.074 | -0.05 | -0.01 | 0.07 | 0.002 | -0.046 | 0.395 (active) | -0.085 | 0.039 | 0.004
10 | IFI30 (UniProt P13284) | 0.224 | 0.063 | -0.003 | -0.028 | -0.02 | -0.048 | 0.006 | 0.144 | 0.009 | 0.042
11 | GTF3C4 (UniProt Q9UKN8) | 0.06 | 0.021 | -0.03 | -0.009 | -0.005 | -0.081 | 0.029 | -0.001 | 0.043 | -0.01
12 | GTPBP6 (UniProt O43824) | 0.049 | -0.011 | 0.015 | -0.03 | -0.149 | -0.013 | 0.053 | 0.007 | -0.086 | 0.057
13 | IDH3A (UniProt P50213) | -0.004 | 0.008 | -0.056 | -0.058 | -0.026 | -0.023 | -0.031 | -0.026 | -0.01 | 0.002
14 | GID4 (UniProt Q8IVV7) | 0.04 | -0.091 | -0.006 | 0.015 | -0.038 | 0.032 | 0.032 | -0.079 | -0.072 | 0.139
15 | GPKOW (UniProt Q92917) | -0.03 | -0.031 | -0.188 | 0.033 | -0.107 | -0.178 | -0.036 | 0.069 | 0.034 | -0.032
16 | FAM91A1 (UniProt Q658Y4) | 0.055 | -0.049 | -0.037 | 0.005 | 0.059 | 0 | -0.015 | 0.002 | 0.05 | -0.025
17 | GIGYF2 (UniProt Q6Y7W6) | -0.097 | -0.111 | -0.118 | 0.023 | 0.005 | -0.04 | 0.065 | 0.016 | -0.018 | -0.022
18 | HEXA (UniProt P06865) | 0.031 | 0.098 | 0.005 | -0.145 | -0.012 | -0.008 | -0.07 | -0.018 | 0.003 | 0.016
19 | HIST2H2BF isoform 2 (UniProt Q5QNW6) | -0.084 | 0.074 | 0.144 | 0.093 | -0.044 | 0.313 | 0.325 | 0.039 | 0.015 | 0.05
20 | GTF2E1 (UniProt P29083) | -0.026 | -0.11 | -0.148 | 0.064 | 0 | -0.272 | -0.126 | -0.047 | 0.199 | -0.099
21 | GSTP1 (UniProt P09211) | -0.011 | 0.053 | -0.051 | -0.015 | -0.001 | -0.033 | -0.046 | 0.02 | -0.007 | 0.027
22 | HDAC2 (UniProt Q92769) | -0.001 | -0.02 | -0.091 | 0.907 (active) | -0.113 | -0.035 | -0.006 | -0.015 | -0.046 | -0.006
23 | HNRNPF (UniProt P52597) | -0.042 | -0.121 | -0.088 | 0.086 | 0.004 | -0.253 | 0.098 | 0.004 | 0.119 | -0.06
24 | FUCA2 (UniProt Q9BTY2) | -0.013 | -0.021 | -0.003 | -0.026 | 0.028 | -0.045 | -0.139 | 0.003 | 0.012 | 0.038
25 | HDHD2 (UniProt Q9H0R4) | -0.004 | -0.077 | -0.028 | -0.016 | -0.017 | 0 | -0.049 | -0.048 | 0.016 | -0.018
26 | GUK1 isoform 2 (UniProt Q16774) | 0.001 | -0.223 | -0.092 | 0.064 | 0.027 | -0.162 | 0.175 | 0.026 | -0.079 | 0

— the supplement of paper PMC10849652
